Data: PubChem BioAssay (NCI)
This is part of a sample that, as a whole, favours compounds with a hit. Of some 83,000 tested, about 20% had one in any assay.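 Values shown are percent growth following 48 h exposure of cells in 96-well plates to a single concentration of compound; below 10 was considered active.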 Unmarked numbers belong to inactive results. Active and inactive are the calls of the source.

Columns and labels:
Experiment in all cases: NCI-60 one-dose screen, 48 h (100 = growth as untreated, 0 = no growth, -100 = all killed)
Conditions in all cases: 10 µM unless noted
HCT-15 colon = tested on: HCT-15 colon
HT29 colon = tested on: HT29 colon
SNB-75 CNS = tested on: SNB-75 CNS
SNB-19 CNS = tested on: SNB-19 CNS
U251 CNS = tested on: U251 CNS
PC-3 prostate = tested on: PC-3 prostate
SK-MEL-5 melanoma = tested on: SK-MEL-5 melanoma
UACC-62 melanoma = tested on: UACC-62 melanoma
LOX IMVI melanoma = tested on: LOX IMVI melanoma
SK-MEL-28 melanoma = tested on: SK-MEL-28 melanoma
SK-MEL-2 melanoma = tested on: SK-MEL-2 melanoma
EKVX NSCLC = tested on: EKVX NSCLC
SN12C renal = tested on: SN12C renal
UO-31 renal = tested on: UO-31 renal
TK-10 renal = tested on: TK-10 renal
ACHN renal = tested on: ACHN renal
CAKI-1 renal = tested on: CAKI-1 renal
A498 renal = tested on: A498 renal
CCRF-CEM leukemia = tested on: CCRF-CEM leukemia
MOLT-4 leukemia = tested on: MOLT-4 leukemia

Structure (SMILES)	growth (HCT-15 colon)	growth (HT29 colon)	growth (SNB-75 CNS)	growth (SNB-19 CNS)	growth (U251 CNS)	growth (PC-3 prostate)	growth (SK-MEL-5 melanoma)	growth (UACC-62 melanoma)	growth (LOX IMVI melanoma)	growth (SK-MEL-28 melanoma)	growth (SK-MEL-2 melanoma)	growth (EKVX NSCLC)	growth (SN12C renal)	growth (UO-31 renal)	growth (TK-10 renal)	growth (ACHN renal)	growth (CAKI-1 renal)	growth (A498 renal)	growth (CCRF-CEM leukemia)	growth (MOLT-4 leukemia)
CN(C)c1nc(-c2cccs2)n2nc(-c3ccc(Cl)cc3)cc2n1	92%	33.2%	-50.4% (active)	21.1%	7.58% (active)	47.1%	64.2%	70.7%	26.5%	79.2%	67%	49.6%	44.9%	-63.9% (active)	-23.1% (active)	-21.1% (active)	18.8%	-11.4% (active)	73.8%	82.1%
CCCCCCCCN(CCCCCCCC)C(=O)CCl	96.1%	114%	95.4%	97.5%	101%	85.6%	88.6%	82.9%	-63.3% (active)	110%	108%	108%	93.8%	73.3%	108%	100%	44.9%	99.8%	-33.4% (active)	90.6%
COc1ccc(Cl)cc1Nc1nc(C(F)(F)F)ccc1C(=O)NN	15.8%	31.4%	15%	41.7%	18.4%	17.2%	77.5%	9.62% (active)	5.37% (active)	13.4%	11.7%	27.9%	35.7%	33.6%	26.1%	6.99% (active)	20.5%	75.3%	-76.5% (active)	24.5%
COc1cc(/C=C2\CN(C(=O)OC(C)(C)C)C/C(=C\c3ccc(O)c(OC)c3)C2=O)ccc1O	98.4%	96.5%	94.8%	87.3%	92.9%	81.7%	93.4%	82.4%	92.4%	111%	86.2%	92.8%	88.9%	81%	105%	100%	74.2%	104%	101%	47.4%
O=C(N/N=C/c1ccc([N+](=O)[O-])cc1)c1ccccc1Nc1ccnc(C(F)(F)F)c1	89.9%	101%	77.2%	82.4%	88.7%	72.9%	-99% (active)	57.6%	78.2%	104%	58.5%	67.5%	83.9%	67.8%	83.4%	82.6%	76.4%	-26.1% (active)	77.9%	86.3%
CN1CCCN(CCNc2nccc(-c3c(-c4cccc(O)c4)nc4sccn34)n2)S1(=O)=O	33.7%	38.7%	12.9%	99.4%	56.6%	30.3%	37.7%	-12.6% (active)	14.2%	18.1%	22.1%	84.9%	38.1%	25.2%	92.4%	22.9%	-25% (active)	58.8%	31.3%	37.8%
CCCC(CCC)(C(N)=O)C(=O)O	105%	101%	104%	112%	106%	121%	110%	106%	93.5%	113%	120%	105%	102%	92.2%	115%	103%	95.3%	104%	103%	113%
O=C(/C=C/c1ccc(F)cc1)N1CCN(C(=O)/C=C/c2ccc(C(F)(F)F)cc2)CC1	104%	101%	119%	103%	107%	117%	98.9%	96.6%	111%	106%	118%	93.1%	106%	89.7%	105%	115%	97.3%	130%	103%	115%
COC(=O)OC1C(O[C@H]2C[C@H]3[C@@H]4CC=C5C[C@@H](O)CC[C@]5(C)[C@H]4CC[C@]3(C)[C@H]2[C@H](C)C(=O)CCC(C)C)OCC(O)C1OC1OCC(O)C(O)C1OC(=O)c1ccc(OC)cc1 (stereo not given in full)	-40.9% (active)	4.87% (active)	0.635% (active)	8.46% (active)	-18.5% (active)	-18.8% (active)	-71.5% (active)	-29% (active)	-38.7% (active)	-55.3% (active)	-46.1% (active)	14.3%	43.4%	-40.4% (active)	0.902% (active)	31.6%	-16.6% (active)	-74% (active)	-25.9% (active)	-36.5% (active)
CCOC(=O)C1C(=O)C=C(c2cc(OC)c(OC)c(OC)c2)CC1c1sc(N(C)Cc2ccccc2)nc1Cl (stereo not given)	92.1%	90.7%	79.6%	77.5%	87.8%	64%	72.7%	64.7%	94%	115%	71.9%	63.3%	80.6%	53%	87.4%	86.8%	46.8%	86.1%	82%	58.7%
COc1cc(C2CC(c3ccccc3)=NN2C=O)ccc1Oc1ccnc2cc(Cl)ccc12 (stereo not given)	59.3%	75.9%	69.9%	71.2%	88.6%	31.4%	1.25% (active)	54.3%	56.6%	75.9%	82.4%	33.5%	65.4%	47.2%	91.1%	68.9%	49.6%	76.4%	45.7%	12.8%
C=C1C(=O)O[C@H]2[C@H]1CC/C(COC(=O)NCc1c[nH]c3ccc(OC)cc13)=C\CC[C@@]1(C)O[C@@H]21	-26.1% (active)	-53.2% (active)	63.2%	64.4%	9.85% (active)	-2.65% (active)	15.1%	-31.6% (active)	-59.6% (active)	-23.9% (active)	35.9%	33.9%	10.9%	-85% (active)	-40.3% (active)	-10.7% (active)	-2.21% (active)	94.1%	-7.78% (active)	2.7% (active)
C=C[C@H]1CCC/C=C/[C@@H]2C[C@H](O)C[C@H]2[C@H](O)/C=C/C(=O)O1	5.82% (active)	-51.5% (active)	25.8%	22.3%	14.6%	15.1%	-77.7% (active)	5.56% (active)	-99.1% (active)	7.46% (active)	-37.9% (active)	3.38% (active)	5.71% (active)	-11.2% (active)	-45.6% (active)	5.96% (active)	-1.92% (active)	-48.7% (active)	7.38% (active)	0.424% (active)
COc1ccc2nc3ccccc3c(NCc3ccc(Cl)cc3)c2c1	5.04% (active)	-2.29% (active)	57.6%	26.4%	2.55% (active)	19.5%	11.7%	64.7%	-86.3% (active)	7.07% (active)	71.3%	33.8%	22.1%	1.86% (active)	52.9%	17.1%	21.4%	8.58% (active)	8.43% (active)	-8.25% (active)
Cc1cc(C#Cc2ccc(C(C)(C)C)cc2)ccc1-n1c(/C=C/c2c(Cl)cccc2Cl)nc2ccccc2c1=O	90.9%	93.2%	82%	105%	93.9%	80.8%	106%	101%	87.3%	126%	120%	89.9%	104%	77.2%	99.1%	96.2%	83.9%	104%	95.9%	86.9%
O=C(CCl)Nc1ccc2c(c1)C(=O)c1ccccc1C2=O	-38.8% (active)	-63.6% (active)	41.7%	36.9%	-56.3% (active)	-12.6% (active)	-82.8% (active)	-54.9% (active)	-81% (active)	35.4%	19.1%	57%	-21.3% (active)	46.6%	-27.9% (active)	-67.8% (active)	0.23% (active)	44%	-46.2% (active)	-29.1% (active)
